# Compounds with a hit are over-represented: about 2.5% of the library has one in this group of screens.
# Cruzain noTriton = blocks cruzain activity in detergent-free assay; Potency, µM, without a hit: max response, negative = inhibition, most hits filed as inhibitors; AID 1476; purified cruzain, Z-FR-AMC fluorescence, no detergent; 2.3% of 200,000 active;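 note: plate controls were enzyme without inhibitor for no effect and buffer without enzyme for full effect; nearly all actives have a fitted effect of over 40% in size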
# Target sequence (P25779 123-467 limits assumed): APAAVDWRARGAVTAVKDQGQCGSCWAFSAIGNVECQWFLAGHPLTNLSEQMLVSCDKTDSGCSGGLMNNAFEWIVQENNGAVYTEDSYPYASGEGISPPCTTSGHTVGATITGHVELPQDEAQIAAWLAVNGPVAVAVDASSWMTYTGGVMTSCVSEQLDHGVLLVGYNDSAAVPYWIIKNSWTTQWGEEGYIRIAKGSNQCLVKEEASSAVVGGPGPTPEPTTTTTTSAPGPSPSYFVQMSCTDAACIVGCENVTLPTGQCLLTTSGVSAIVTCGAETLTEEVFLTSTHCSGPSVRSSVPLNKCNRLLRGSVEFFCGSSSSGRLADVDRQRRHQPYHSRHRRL
#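 Detergent-free condition (0.00005% Triton X-100) in acetate buffer pH 5.5 with DTT. 1.5 nM enzyme and compound were pre-mixed 15 min, then 2 uM Z-FR-AMC substrate added; reaction progress from fluorescence change between first and third reads (60 s).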
# Cruzain inh Det = inhibitors of Trypanosoma cruzi cruzain with detergent. P25779. purified cruzain, Z-FR-AMC fluorescence, 0.01% Triton. Potency, µM, for inactives: max response, negative = inhibition, actives largely listed as inhibitors. 0.43% of 200,000 active;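 note: plate controls were neutral wells for no effect and buffer without enzyme for full effect; nearly all actives have a fitted effect of over 40% in size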
#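 Compounds were screened in titration against cruzain (1.5 nM) with 0.01% Triton X-100 to counter colloidal aggregation. Activity was the AMC fluorescence increase over 60 s after adding 2 uM Z-FR-AMC at pH 5.5.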
# An asterisk follows results filed as active; ? = inconclusive; nt = no result given; ! = a repeat was not active. Calls come from the whole dose curve; as a rule, active = well fitted curve in the direction sought with a large enough effect; inconclusive = small, poorly fitted or top-dose-only effect, or another doubt; inactive = no such curve, though single readings can be large; an effect the other way counts as inactive or inconclusive. Potency is the fitted concentration of half-maximal effect.
SMILES,Cruzain noTriton,Cruzain inh Det
CC(=O)c1ccc2c(c1)C1C(Cl)C(Sc3ccccc3[N+](=O)[O-])CC1C(c1ccccc1)N2 (configuration not stated),4µM*,-6%
COc1ccccc1N1CCN(Cc2ccc(O)c3ncccc23)CC1,19%,0%
CC1=C(c2ccc(C(C)C)cc2)S(=O)(=O)NC1=NCc1ccccc1C,-5%,-5%
O=C(NCCc1cn2ccccc2n1)c1ccccc1F,?,-14%
Cc1cccc(C(=O)Nc2sc3c(c2C(=O)NCc2ccco2)CCCC3)c1,-9%,3%
CC(=O)c1cccc(NC(=O)CCn2nc(C)c(S(=O)(=O)N(C)C)c2C)c1,-13%,-1%
O=C(NC(Cc1c[nH]c2ccccc12)C(=O)O)c1ccccc1 (configuration not stated),-8%,-3%
COc1ccc(-c2nc3nc(C)cc(Nc4cccc(C(F)(F)F)c4)n3n2)cc1,25µM*,-1%
N#CCCn1c(=O)cnc2cnc(Oc3cccc(Cl)c3)nc21,2%,-3%
Cc1cc(C)nc(NC(=NCCc2c[nH]c3ccccc23)NC(=O)Nc2ccc(Cl)cc2)n1,25µM*,-1%
O=C(CCC(=O)OCC(=O)c1ccc([N+](=O)[O-])cc1)NC1CCCCC1,2%,-4%
CCn1c2ccccc2c2nnc(SCCN3CCCCC3)nc21,-1%,-7%
O=S(=O)(Nc1nc2ccccc2nc1NCc1ccco1)c1ccc(Cl)cc1,20µM*,-13%
CCOc1ccc(CCNC(=O)c2cc(=O)[nH]c3ccc(S(=O)(=O)N4CCCCC4)cc23)cc1OCC,3%,0%
COc1cccc(-c2nc3ccccc3c(=O)o2)c1,-9%,1%
Oc1c(C=C2N=c3ccccc3=N2)sc(=S)n1C1CCCCC1,13µM*!,-4%
CCC(c1nnnn1Cc1cccs1)N1CCN(c2nc3ccccc3s2)CC1 (configuration not stated),?,-3%
CC(=O)C1=C(C)NC(SCC(=O)c2ccc(F)cc2)=C(C#N)C1c1ccco1 (configuration not stated),-17%,-17%
COc1ccccc1NC(=O)Nc1ccc(Br)cn1,-6%,-1%
O=C(Cn1cc2c(n1)CCCC2)Nc1cc(C(F)(F)F)ccc1Cl,-1%,-4%
C=CCN1C(=O)/C(=C\c2ccc(Cl)cc2)N=C1SCC(=O)NC1CCCCC1,10µM*,1%
CC(C)COc1ccc(C(=O)Nc2cc3nn(-c4ccccc4)nc3cc2Cl)cc1,-5%,0%
C[C@@H]1NCC[C@H](CC(=O)O)[C@H]1CC(=O)O,2%,2%
O=C(CSC1=NCCN1)C1COc2ccccc2O1 (configuration not stated),1.3µM*,1%
Cc1c2cccc(Sc3ccccc3)c2c2c3c(cccc13)[S+](c1ccccc1)C2 (configuration not stated),2.5µM*,1%
SMILES,Cruzain noTriton,Cruzain inh Det
Oc1ccc(Nc2nc(NCC3CCCO3)c3ccccc3n2)cc1 (configuration not stated),-27%,-25%
CCN1CCN(Cc2c(O)ccc3oc(C)c(C(=O)Nc4ccc(OC)cc4)c23)CC1,-13%,-4%
CCOC(=O)Nc1ccc2c(c1)Nc1ccccc1S2,25µM*,-11%
O=C(Nc1cc(C(F)(F)F)ccc1Cl)C(NCc1ccccc1)c1ccccc1 (configuration not stated),2%,-5%
COc1cccc(Nc2nc(NCC3CCCO3)c3ccccc3n2)c1 (configuration not stated),13µM*,14µM*
O=[N+]([O-])c1ccc(N2CCN(c3nc(-c4ccc(Cl)cc4)cs3)CC2)cc1,13µM*,-2%
O=C1N=c2ccccc2=C1c1sc(=S)n(CC2CCCO2)c1O (configuration not stated),-13%,8%
Cc1c(/C=N/NC(=O)c2ccc(O)cc2)c2ccccn2c1C(=O)c1ccc(F)cc1,?,-3%
C[C@@H](C(=O)Nc1ccc2ccccc2c1)[C@H]1C[C@]1(C)[C@H](NS(=O)(=O)c1ccc(-c2ccccc2)cc1)c1ccccc1,3.2µM*,1%
COc1ccccc1C(=O)NNC(=S)NC(=O)c1sc2ccccc2c1Cl,10µM*,8%
CCOCCCNC(=O)c1cc2c(=O)[nH]c3ccccc3c2n1C,14%,0%
Cc1cccc(C)c1OCc1cc(=O)n2ccsc2n1,8%,-10%
COc1ccc(CN2CCCN(CC(=O)Nc3cc(C)ccc3C)S2(=O)=O)cc1,10%,-4%
COCCn1c(=O)c(C)nc2cnc(N3CCNCC3)nc21,2%,-11%
CCC1CN(C(=O)N2CCC(C(=O)NCc3cc(OC)ccc3OC)CC2)c2ccccc2O1 (configuration not stated),-1%,-2%
C#CCSc1nc(-c2ccccc2)cc(-c2ccccc2)c1C#N,-28%,-6%
COc1ccccc1-n1c(SCC(=O)Nc2ccc(C)cc2)nc(O)cc1=O,5%,-3%
CC(NC(=O)Cc1ccccc1)c1nc2ccccc2[nH]1 (configuration not stated),-22%,1%
CC(NC(=O)CCCN1C(=O)CCn2nc(-c3cn(C)c4ccccc34)cc21)c1ccccc1 (configuration not stated),?,-3%
CCC(C)C(=O)Nc1nc(C)c(-c2csc(Nc3cc(Cl)ccc3OC)n2)s1 (configuration not stated),-16%,1%
O=C(Cn1c(=O)ccc2cc(S(=O)(=O)N3CCCC3)ccc21)Nc1ccc(Cl)cc1,-10%,-2%
CCN(CC)C(=O)c1sc(NC(=O)C2c3ccccc3Oc3ccccc32)c(C(=O)OC(C)C)c1C,-7%,-1%
COc1ccccc1N/C(N)=N/c1nc(CSc2ccc(C)cc2)cc(=O)[nH]1,?,2%
CC1CCc2c(sc(NC(=O)Cn3nc(C(F)(F)F)c4c3CCCCC4)c2C#N)C1 (configuration not stated),20µM*,2%
O=C(Nc1ccccc1C(F)(F)F)Nc1cccc2ccccc12,25µM*,8%
SMILES,Cruzain noTriton,Cruzain inh Det
C[C@@]12CCC(=O)C=C1CC[C@H]1C2[C@@H](O)C[C@]2(C)[C@@H]1CC[C@@]2(O)C(=O)CO (some centres not stated),-4%,3%
CC(C)c1ccccc1NC(=O)CN1C(=O)c2cccc3cccc1c23,4%,-3%
CCC1CCc2c(sc(NC(=O)C3c4ccccc4Oc4ccccc43)c2C(N)=O)C1 (configuration not stated),25µM*,-1%
Oc1ccc(Br)cc1-c1cc(-c2ccccc2F)[nH]n1,20µM*,0%
CCOC(=O)c1cnc(N2CCN(c3ccc(C)cc3C)CC2)c2ccccc12,3%,1%
O=C1C2C3C=CC(C3=C(c3ccccc3)c3ccccc3)C2C(=O)N1Cc1ccccc1 (configuration not stated),20µM*,3%
O=C(CN1C(=O)C2CCCN2c2ncc(Cl)cc21)NCc1ccc2c(c1)OCO2 (configuration not stated),25µM*,3%
Cc1cc2c(C(C)C)c(O)c(O)c(C=O)c2c(O)c1-c1c(C)cc2c(C(C)C)c(O)c(O)c(C=O)c2c1O,?,25µM*!

# Source: PubChem BioAssay (National Center for Advancing Translational Sciences (NCATS))
